One may read the inhibition as the drop in the measured response relative to a control, in per cent.

Fluorescence ratio, inhibition and survival data for two compounds are collected here from PubChem BioAssay.

A number with no mark means an inactive call. Unless noted, no rule for the calls is given here.

The nature of assay [1]: signal quenchers or enhancers, Cy5 substrate/SSB – biochemical, NIH Clinical Collection, E. coli SSB, artefact control for HCV NS3 helicase inhibitor project (AID 743268). The note with it: Cy5-oligo bound E. coli SSB, fluorescence interference.
Assay [2] relates to Hepatitis C virus NS3 helicase. The assay is described as follows: blockers of NS3h binding to DNA – biochemical, fluorescence polarization, NIH Clinical Collection, primary screen (AID 743270). The note with it: NS3 helicase binding to Cy5-dT15 DNA, stronger effect = higher value, concentration not given here. In general terms: Polarisation of emitted light reports the rotation of a fluorescent probe.

The target in assay [3] is Single-stranded DNA-binding protein (Escherichia coli (strain K12)) (UniProt P0AGE0). Nature of the assay: SSB-ssDNA binding inhibitors – biochemical, fluorescence polarization, NIH Clinical Collection, counter-screen for HCV NS3 helicase inhibitor project (AID 743271; in the data active = inhibition above about 28%). The note with it: E. coli SSB-DNA binding, stronger effect = higher value, concentration not given here.
Assay [4] is described as follows: compounds distorting NS3 helicase fluorescence signal – biochemical, NIH Clinical Collection, artefact control for HCV NS3 helicase inhibitor project (AID 743272).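 Also: HCV NS3 helicase with a Cy5 labelled single stranded DNA probe.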 The note with it: fluorescence interference counterscreen, HCV NS3 helicase assay; stronger effect = lower value. Background: A counterscreen serves to expose hits that act by an unwanted route or on another target.

Assay [5] in a line: compounds altering viability of human ES cells (AID 493140).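 Also: cells exposed to compounds for four days before counting.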 The note with it: human embryonic stem cell survival screen; stronger effect = higher value.

As to `CO[C@H]1/C=C/O[C@@]2(C)Oc3c(C)c(O)c4c(O)c(c5c(c4c3C2=O)=NC2(CCN(CC(C)C)CC2)N=5)NC(=O)/C(C)=C\C=C\[C@H](C)[C@H](O)[C@@H](C)[C@@H](O)[C@@H](C)[C@H](OC(C)=O)[C@@H]1C`, the fluorescence ratio is 1.02 in assay [1] and 0.96 in assay [4]. Besides, the results for the inhibition in assay [2] and in assay [3] were 1.36% and 6.39%, respectively.
Consider `C=C(NC(=O)C(=C)NC(=O)c1csc(C2=NC3c4csc(n4)C4NC(=O)c5csc(n5)C(C(C)(O)C(C)O)NC(=O)C5CSC(=N5)/C(=C/C)NC(=O)C(C(C)O)NC(=O)c5csc(n5)C3(CC2)NC(=O)C(C)NC(=O)C(=C)NC(=O)C(C)NC(=O)C(C(C)CC)NC2C=Cc3c(C(C)O)cc(nc3C2O)C(=O)OC4C)n1)C(N)=O` (stereo not given), for which the survival in assay [5] was 0.917.
